These results are taken from PubChem BioAssay AID748 (Sanford-Burnham Center for Chemical Genomics, 2007).

Screen size: about 96,000 compounds; about 100 (0.1%) were called active. The full list was thinned out, with actives kept by preference. Entries with a potency or affinity are not part of this list. Unmarked numbers belong to inactive results.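 Rule for the calls: active = displacement above 50% at 20 µM plus a fluorescence interference ratio under 1.5; inactive = the rest.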

The assay has as its target Bcl-2-like protein 10 (Homo sapiens) (UniProt Q9HD36). The assay is described as follows: Bcl-B/TR3 peptide binding disruption – biochemical, fluorescence polarization, FITC-TR3 peptide, selectivity assay for Bfl-1 inhibitor project, primary screen (AID 748).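 Note: plate controls were wells without compound for no effect and wells lacking Bcl-B protein for full effect.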 Particulars: FP displacement of FITC-TR3 peptide from Bcl-B; at 20 µM; active compounds read high. In general terms: In fluorescence polarisation assays a small probe gives low polarisation when free and higher when bound to something large.
In the case of `CC1=Nc2cccc3cccc(c23)N1`, the displacement is 2.9%.
Under `Cc1cccc(NC(=O)CSc2nnc(-c3ccco3)o2)c1C` stands 7.2%; under `Cc1cccc(C)c1NC(=O)CNc1ccccc1`, 0.2%.
Under `Cc1nc(=S)n(-c2ccccc2)[nH]1` stands -1.7%; under `O=C(C[n+]1ccc(C(=O)N/N=C/c2ccc(OCc3ccccc3)cc2)cc1)c1ccccc1`, 46.7%; under `NC(=S)N/N=C/c1ccc(-c2cccc([N+](=O)[O-])c2)o1`, -3.1%.
Under `CCN(CC)c1ccc(C(=O)OCc2cc(=O)oc3cc(O)ccc23)cc1` stands 0%; under `COc1ccc(-c2noc(CSc3nnc(Cc4ccccc4)n3-c3cccc(C)c3)n2)cc1OC`, -7.5%; under `O=C(CN1C(=O)C2CCCCC2C1=O)Nc1nc(-c2ccccn2)cs1` (configuration not stated), -3.3%.
For the molecule `c1ccc2cc(CN3CCOCC3)ccc2c1`, the displacement is -1.4%.
Under `CCOC(=O)c1cc(CC)sc1NC(=O)CCC(=O)O` stands 1.7%; under `CC(=O)c1c(COC(=O)c2ccco2)nc2ccccc2[n+]1[O-]`, 68.3% (active); under `CCN(CC)S(=O)(=O)c1cc(C(=O)O)c(Cl)cc1Cl`, -5.8%.
In the case of `CN1CCN(CCCNC(=O)C2CCN(c3nnc(-n4cccc4)s3)CC2)CC1`, the displacement was 8.6%.
With `Cn1c(SCC(=O)Nc2ccc3nc(SCC(=O)N4CCCC4)sc3c2)nnc1-c1ccccc1`, the displacement is 38.1%.
In the case of `Cc1c(Cl)cccc1-n1c(SCC(=O)NCc2ccccc2Cl)nnc1-c1ccncc1`, the displacement was -10.8%.
As for `CCn1nc(C)c(NC(=O)CCSc2nc(-c3ccco3)cc(C(F)(F)F)n2)c1C`, the figure is -7%; as for `CN(C)S(=O)(=O)N(CC(=O)Nc1cccc(F)c1)c1ccccc1`, 9.9%; as for `CCCc1nnc(NC(=O)CCC(=O)N2CCN(CCOc3ccc(C)cc3)CC2)s1`, 1.6%.
As for `O=C(NCCCc1ccccc1)C1CCN(c2nnc(-n3cccc3)s2)CC1`, the figure is 6.7%.
Under `CC1(C)CC(=O)C2=C(C1)c1c(ccc3ccccc13)NC2c1ccco1` (configuration not stated) stands -4.8%; under `Cc1ccc(S(=O)(=O)Cc2ccc(C(=O)N3CCN(Cc4ccccc4)CC3)o2)cc1`, 16.9%; under `Cn1c2ccccc2c2c(C(=O)NCc3ccco3)cn(C3CCCCC3)c(=O)c21`, 11.7%.
As to `COc1cccc(C=Nc2ccccc2C(=O)Nc2nccs2)c1OC`, the displacement was -10.6%.
`CCCCCCNc1nc(NCc2ccco2)nc(OCC)n1`: the displacement is -31.5%.
For `NC(=O)c1cc(N)ccc1N1CCCC1`, the displacement is 7.2%.
As for `COC(=O)c1ccccc1OCC(=O)NC1CCCCC1`, the figure is -0.5%.
Under `CCc1nnc(NC(=O)c2cnccn2)s1` stands -1%.
Regarding `CC(C)c1nnc(NC(=O)CCN2C(=O)c3ccccc3C2=O)s1`, the displacement is -5.9%.
Under `CCn1c(SCC(=O)Nc2ccc(S(N)(=O)=O)cc2)nnc1-c1ccccc1OC` stands -8.3%.
As for `c1coc(-c2nc(-c3ccco3)c(-c3ccco3)nc2-c2ccco2)c1`, the displacement was 43.1%.
As for `O=C(Nc1ccc(-c2nnc(-c3ccco3)o2)cc1)C(c1ccccc1)c1ccccc1`, the figure is 3.9%.
As for `CC(C)(C)n1ncc2c(=O)n(CC(=O)NC3CCCCC3)cnc21`, the figure is -2.2%.
As for `CC(SCCc1ccccn1)C(=O)O` (configuration not stated), the figure is -2%; as for `Cc1ccc(NC(=O)CSc2nnc(-c3ccc(S(=O)(=O)N4CCOCC4)cc3)n2C)cc1`, 0.6%; as for `CC1(C)OC(=O)C(=CNn2cnc3ccccc3c2=O)C(=O)O1`, -2.6%.
For the molecule `Cc1nc(SCC(=O)NCc2ccco2)[nH]c(=O)c1C`, the displacement is -5.3%.
Under `O=C(COC(=O)CCOc1ccccc1)Nc1ccc(Cl)cn1` stands 16%; under `Cc1ccc(NC(=O)c2noc3c2CCCCC3)cc1`, -10.5%.
As for `Brc1ccc(-c2cn3c(n2)CCc2ccc4cccnc4c2-3)cc1`, the figure is 1%.
As for `Cc1cc(C)c(C)c(S(=O)(=O)NCC(=O)O)c1C`, the figure is 2.8%.
Take `CCCCC(=O)Nc1ccc(NC(=O)CCCC)nc1`: the displacement is -8.6%.
For the molecule `O=C(COC(=O)c1ccco1)NCc1ccco1`, the displacement was 3.5%.
Under `CCOC(=O)CNC(=O)c1c2c(nc3ccccc13)CCCC2` stands 7.2%; under `O=C(O)c1cc2c([nH]c1=O)CCCC2`, -1%.
On to `COC(=O)C1Sc2[nH]c(=O)sc2C2c3ccccc3OC(=O)C12` (configuration not stated), for which the displacement is 0%.
As for `Cc1cc(C)cc(OCC(=O)OCC(=O)Nc2ccc(Cl)cn2)c1`, the figure is -13.6%; as for `CCOC(=O)c1ccc(NC2OC(=O)c3ccccc32)cc1` (configuration not stated), -4.1%; as for `O=[N+]([O-])c1ccc(Cl)c(-c2ccc(/C=N/c3c(-c4ccco4)nc4ccccn34)o2)c1`, 31.7%.
As for `COc1ccc(OCCCC(=O)NC(C)c2ccccc2)cc1` (configuration not stated), the figure is 3.5%; as for `Cc1ccc(Cl)cc1N1CCN(C(=O)c2cn(C)c(=O)c3c2c2ccccc2n3C)CC1`, -4.3%.
Under `O=C(CCN1Cc2ccccc2C1)c1ccc2c(c1)OCCO2` stands 0.8%.
Regarding `Cn1cccc1-c1nc2ccc(NC(=O)c3ccc([N+](=O)[O-])cc3)cc2[nH]1`, the displacement was 3.8%.
Under `COC(=O)CSc1nnc(CNS(=O)(=O)c2ccc(Cl)cc2)n1C` stands 8.2%; under `COC(=O)c1ccc(C2Nc3ccc(/C(C)=N/NC(=O)C(OC)c4ccccc4)cc3C3C=CCC32)cc1` (configuration not stated), 5.4%; under `COc1ccc(CCNc2nc3c(c(=O)n(C)c(=O)n3C)n2C)cc1OC`, 8.6%.
As for `CC(C)Oc1ccc(C(=O)Nc2ccc(N3CCCC3)cc2)cc1`, the figure is 0%.
Under `Cc1c(C(=O)OCC2CCCO2)[nH]c2c1C(=O)CC(c1ccc(N(C)C)cc1)C2` (configuration not stated) stands -1.6%; under `Cc1nnc(SCC(=O)Nc2cccc(C(F)(F)F)c2)n1Cc1ccco1`, 4.7%; under `C/C(N)=C(/C#N)C(=O)COC(=O)CSc1ccc2ccccc2c1`, -15.4%.
For the molecule `CS(=O)(=O)N(Cc1ccc(C(=O)Nc2ccccc2Sc2ccccc2)cc1)c1ccccc1`, the displacement was -11.2%.
Take `COC(=O)c1ccccc1NC(=O)c1cc2ncc(Br)cn2n1`: the displacement is 1.3%.
As to `Cc1ccc2cccc(SCC(=O)N3CCOCC3)c2n1`, the displacement was 1.9%.
For the molecule `CCOC(=O)CCc1c(C)nc2cc(-c3ccccc3OC)[nH]n2c1=O`, the displacement was 4%.
As for `O=c1[nH]c(NC2CCCCC2)nnc1Cc1ccccc1`, the figure is -7%.
Under `CS(=O)(=O)N(CCc1ccccc1)CC(=O)N1CCCCC1` stands 0.5%; under `Cc1cccc(OCCCC(=O)Nc2ccc(N3CCCCC3)cc2)c1C`, -5.7%; under `O=C(O)CCCNc1cc(N2CCC3(CC2)OCCO3)c2noc3c2c1C(=O)c1ccccc1-3`, 33.8%.
As for `CC(C)c1cc(=O)oc2c3c4c(cc12)CCCN4CCC3`, the figure is 59.5%; as for `Cc1ccc(-c2nc3s/c(=C\c4ccco4)c(=O)n3n2)cc1`, -14.4%; as for `O=C(NCc1ccco1)c1cc(-c2ccc(F)cc2)on1`, 1.1%.
On to `O=C(Nc1ccc(N2CCCCC2)cc1)c1cccnc1Cl`, for which the displacement was -16.3%.
Under `O=C(Nc1ccc(N2CCCC2)cc1)C(Cl)c1ccccc1` (configuration not stated) stands -13.8%.
Under `Cc1ccc(S(=O)(=O)CCC(=O)OCC(=O)Nc2ncc(Cl)cc2Cl)cc1` stands 24.5%; under `Clc1ccc(CN2CCCCCCC2)cc1Cl`, -0.5%.
Under `C=CCn1c(C)cc(C(=O)CSc2nnc(NC(C)C)s2)c1C` stands -5.7%.
As to `CCc1ccc(NC(=O)c2noc3c2CCCCC3)cc1`, the displacement was -3%.
As for `NC(=O)NC(CC(=O)OCC(=O)NC(=O)NCc1ccco1)c1ccc(Cl)cc1` (configuration not stated), the figure is 0.6%.
As for `Cc1ccc(S(=O)(=O)Cc2ccc(C(=O)N3CCCC3)o2)cc1`, the figure is -6.7%.
Under `COc1ccc(Nc2nc(N3CCCCC3)c3ccccc3n2)cc1` stands 6.9%; under `COCCn1c(=S)[nH]c2cc(OC)c(OC)cc2c1=O`, 3%; under `CCOC(=O)c1cc2c(=O)n3cccc(C)c3nc2n(Cc2ccccc2Cl)c1=N`, -0.7%.
For the molecule `O=C1CCCN1c1ccc(Br)cc1`, the displacement was -0.3%.
Under `CC(=O)N1CCN(S(=O)(=O)c2ccc(S(=O)(=O)NC3CC3)cc2)CC1` stands -5.1%; under `O=C1CC(SC(=NCc2ccc3c(c2)OCO3)Nc2ccccc2)C(=O)N1c1ccccc1` (configuration not stated), 0.5%.
As to `O=C(CNC(=O)c1ccco1)OCc1cccc(Cl)c1`, the displacement is -8.6%.
As for `O=C(O)c1cccc(N2CCCC2)c1`, the figure is -2.4%; as for `O=C(CSc1nnc2c3ccccc3c3ccccc3c2n1)Nc1ccccc1`, -29.6%; as for `CCC(C)(C)n1nnnc1C(c1ccc2ncccc2c1)N1CCN(c2nc3ccccc3s2)CC1` (configuration not stated), -13.1%.
As for `O=C1CCC2(C(=O)O)Sc3ccccc3N12` (configuration not stated), the displacement was -5.3%.
As for `Cn1c(C(C#N)C(=O)c2sc3ccccc3c2Cl)nc2ccccc21` (configuration not stated), the figure is -2.9%; as for `COc1ccc(NC(=O)C2CCCN(c3c4c(nc5ncnn35)CCC4)C2)cc1` (configuration not stated), -4.1%; as for `CC(CC(=O)N1CCc2ccccc21)c1ccccc1` (configuration not stated), 6.2%.
`O=C1c2sc3nc4ccccc4n3c2C(=O)N1c1ccccc1Cl`: the displacement is 0.8%.
Under `COc1cccc2c1C(=O)CC2NC(=O)C(F)(F)F` (configuration not stated) stands -17.1%; under `CCc1ccc(-n2nc3ccc(NC(=O)c4ccc5c(c4)OCO5)cc3n2)cc1`, -1%; under `CCc1nnc(SCC(=O)Nc2ccccc2)nc1CC`, -1.5%.
